From PubChem BioAssay (NCATS)
Records with an inconclusive call do not appear. Unmarked numbers belong to inactive results. Calls of active or inactive are those of the source. Calls come from the whole dose curve; as a rule, active = well fitted cell-killing curve with a large enough effect; inconclusive = small, poorly fitted or top-dose-only effect, or effect the other way; inactive = no such curve, though single readings can be large or run the other way.

Assay: Viability qHTS for spleen associated tyrosine kinase inhibitor (SYKi) drug resistant MV4-11 cells (AID 1963824); note: nearly all actives have a fitted effect of over 35% in size
Details: SYKi-resistant MV4-11 viability, CellTiter-Glo, 72 h; series mostly up to 45 µM; viability, % of control: at the top concentration
Procedure, shortened: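 SYK-inhibitor-resistant MV4-11 AML cells were seeded at 500 per well onto compound and cultured 72 hours (37 °C, 5% CO2). CellTiter-Glo was then added, and after 10 min at room temperature, luminescence gave viability.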
Potency is the fitted concentration of half-maximal effect.

Compound | Potency | viability, % of control
COc1ccc(Oc2c(Cl)cnn(C3c4ccccc4-c4ccccc43)c2=O)cc1 | 14.6 µM (active) | 
CCOc1ccc(S(=O)(=O)N2CCCCCC2)c2ccccc12 | 20.6 µM (active) | 
O=C1NC(=O)/C(=C\c2ccc(-c3ccc(F)cc3O)o2)S1 | 11.6 µM (active) | 
Cc1c(CN(C)C(=O)/C=C/c2cnc3c(c2)CCC(=O)N3)oc2ccccc12 |  | 89%
COc1cc2c(cc1O)C1(OC)Cc3ccc4c(c3C1N(C)CC2)OCO4 (stereo unspecified) | 5.08 µM (active) | 
CC1CCC2C(C)(C)C(O)CCC2(C)C12Cc1c(O)cc3c(c1O2)CN=C3N (stereo unspecified) |  | 71.5%
CC(=O)O[C@@H]1CC(C)=C2[C@H]1[C@H](C)CC[C@H]2/C=C(\C)C(=O)O | 16.4 µM (active) | 
CC(=O)NC(CCC(=O)O)C(=O)NCCc1ccc(O)cc1 (stereo unspecified) |  | 85%
CN[C@@H](C)C(=O)N[C@@H]1C(=O)N(Cc2c(C)ccc3ccccc23)c2ccc(C#N)cc2N(C(C)=O)[C@H]1C | 13.2 µM (active) | 
CC1=C2CC3OC3(C)CCC3OC3(C)CC2OC1=O (stereo unspecified) | 3.66 µM (active) | 
O=C(/C=C/c1ccc(O)cc1)O[C@H]1[C@H](OC2CCCCC2O)O[C@H](CO)[C@@H](O)[C@@H]1O (stereo partly specified) |  | 83.2% [at 17.3 µM]
